Our source for the binding response (% of control) values is PubChem BioAssay AID1529 (NMMLSC, 2009).

The whole screen tested about 290,000 compounds, of which about 4,200 (1.4%) were called active.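 The calls were made as follows: active = binding response more than 3 SD above or below the average of its plate-row segment, actives on both sides; inconclusive = wells at one plate position flagged as instrument error; inactive = the rest.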 The full list was thinned out, with actives kept by preference.

The test deals with Mitogen-activated protein kinase kinase kinase 3 (Homo sapiens) (UniProt Q99759). The test is described as follows: compounds raising or lowering MEK5 association with MEKK3 PB1 – biochemical, wildtype MEKK3, multiplex bead flow cytometry, Alexa488-MEK5, primary screen (AID 1529).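 Also: Alexa488 bead fluorescence after subtracting the streptavidin-only scavenger bead signal.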 Particulars: bead-based flow cytometry, Alexa488-MEK5 binding to MEKK3; at 10 µM; actives lie on both sides; 0 = blocked by unlabeled MEK5, 100 = vehicle. (A flow cytometer gives signals particle by particle.)
Mitogen-activated protein kinase kinase kinase 3 (Homo sapiens), sequence (Q99759 whole entry, looked up): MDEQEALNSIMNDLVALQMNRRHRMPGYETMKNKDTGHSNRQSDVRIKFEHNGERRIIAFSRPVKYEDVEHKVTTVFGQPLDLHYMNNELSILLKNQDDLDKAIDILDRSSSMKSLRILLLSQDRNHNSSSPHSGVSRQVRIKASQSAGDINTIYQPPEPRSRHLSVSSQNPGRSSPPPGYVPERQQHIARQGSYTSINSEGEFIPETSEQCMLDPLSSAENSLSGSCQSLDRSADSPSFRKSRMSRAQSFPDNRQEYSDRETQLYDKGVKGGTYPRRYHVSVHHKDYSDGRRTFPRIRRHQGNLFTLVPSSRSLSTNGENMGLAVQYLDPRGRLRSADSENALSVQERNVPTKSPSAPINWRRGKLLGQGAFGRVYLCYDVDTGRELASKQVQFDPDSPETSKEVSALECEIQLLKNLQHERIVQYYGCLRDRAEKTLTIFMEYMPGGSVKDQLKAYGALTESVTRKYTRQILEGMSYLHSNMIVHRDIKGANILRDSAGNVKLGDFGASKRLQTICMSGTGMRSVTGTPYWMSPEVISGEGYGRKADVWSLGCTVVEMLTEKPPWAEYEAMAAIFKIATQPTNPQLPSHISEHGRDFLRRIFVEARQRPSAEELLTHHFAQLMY
Take `CCCOc1ccc(C(=O)NCCc2ccccc2)cc1`: the binding response (% of control) is 97% (inactive). `CNC(=O)/C(=C\C=C\c1ccccc1)NC(=O)c1ccc([N+](=O)[O-])cc1`: the binding response (% of control) is 73% [inhibitor] (active). For the molecule `CNC(C)C#Cc1ccc2sc3cc(OC)c(OC)cc3c(=O)c2c1` (stereo not given), the binding response (% of control) was 110% (inactive). As for `COc1cccc2sc(N(CCCN(C)C)C(=O)CCS(=O)(=O)c3ccccc3)nc12`, the binding response (% of control) is 97% (inactive).

With `O=C(NCc1ccccc1Cl)c1csc2c1CCCCC2`, the binding response (% of control) is 96% (inactive). Consider `O=C(OCc1ccc([N+](=O)[O-])cc1)C1CC(=O)N(Cc2ccccc2Cl)C1` (stereo not given), for which the binding response (% of control) was 100% (inactive).

Regarding `Cc1nnc(NC(=O)C(c2ccccc2)c2ccccc2)s1`, the binding response (% of control) was 98% (inactive). In the case of `O=C(Cc1cccs1)N/N=C/c1ccc(OCc2ccccc2)cc1` it was 129% (active); in that of `NS(=O)(=O)c1ccc(NC(=O)COC(=O)c2ccco2)cc1`, 98% (inactive); in that of `O=C(CSc1ccc(C(F)(F)F)cc1[N+](=O)[O-])NCCOc1ccccc1`, 94% (inactive). Under `Cc1ccnc(N2CCCC(C(=O)NC3CC3)C2)n1` (stereo not given) stands 100% (inactive). Regarding `C[N+](C)(C)CCNC(=O)c1c(O)c2c([nH]c1=O)CCCC2`, the binding response (% of control) is 78% [inhibitor] (active).

On to `O=c1c2ccccc2c(-c2ccccc2)nn1Cc1ccccc1`, for which the binding response (% of control) was 134% (active). For `O=C(Cc1cc(=O)[nH][nH]1)N/N=C/c1ccccc1[N+](=O)[O-]`, the binding response (% of control) was 121% (inactive). As for `Cc1ccc(OC(=O)CCC(=O)Nc2ccc(Br)cc2)cc1`, the binding response (% of control) is 94% (inactive). Turning to `CC1CN(C(=O)c2cc(COc3c(F)cccc3F)on2)CCN1C` (stereo not given), the binding response (% of control) is 100% (inactive). Under `Cc1nc2ccc(S(=O)(=O)NCC(=O)O)cc2s1` stands 106% (inactive); under `COc1ccc(C(=O)NCC(=O)N/N=C/c2ccc([N+](=O)[O-])o2)cc1OC`, 133% (active). With `O=C(NCc1ccccc1)c1onc(CSc2ccncc2)c1C(=O)NCc1ccccc1`, the binding response (% of control) is 106% (inactive). Take `Cc1cccc(NC(=O)c2cc([N+](=O)[O-])ccc2N2CCN(C)CC2)c1`: the binding response (% of control) is 105% (inactive). As to `COc1ccc(C(C(=O)NC(C)(C)C)N(Cc2ccc(F)cc2)C(=O)CCC(=O)Nc2cc(C)on2)cc1` (stereo not given), the binding response (% of control) was 100% (inactive). Consider `CC1(C)C=Cc2c(ccc3c2OC[C@@H](c2ccc(O)cc2O)C3)O1`, for which the binding response (% of control) is 108% (inactive).

For `Cc1nc2ccccc2nc(C)c1=NOCc1ccc(Cl)cc1Cl`, the binding response (% of control) is 98% (inactive). For `C=CCn1c(-c2sc(-c3ccccc3)nc2C)n[nH]c1=S`, the binding response (% of control) is 99% (inactive). Regarding `CC1Cc2ccccc2N1C1=CC(=O)CC(C)(C)C1` (stereo not given), the binding response (% of control) is 100% (inactive).

As for `CCOC(=O)CN(C)S(=O)(=O)c1ccc(-c2cc(C(=O)OC)sc2C(F)(F)F)cc1`, the binding response (% of control) is 129% (active). Take `CC(=O)N(c1ccc2oc(=O)sc2c1)S(=O)(=O)c1ccc(C)cc1`: the binding response (% of control) is 103% (inactive). On to `CCC(Cc1ccccc1)NC(=O)C1CCCCC1` (stereo not given), for which the binding response (% of control) is 101% (inactive). On to `Cn1nnnc1NCc1ccc(Cl)c(Cl)c1`, for which the binding response (% of control) was 105% (inactive). As for `O=C(Nc1cccc(-c2nc3ccccc3[nH]2)c1)c1ccc(C(=O)Nc2cccc(-c3nc4ccccc4[nH]3)c2)cc1`, the binding response (% of control) was 63% [inhibitor] (active).

Regarding `CCOC(=O)c1sc2nc(C)nc(SCC(N)=O)c2c1C`, the binding response (% of control) was 132% (active).

Regarding `COc1cccc(/C=N/NC(=O)c2[nH]nc3c2CCc2ccccc2-3)c1O`, the binding response (% of control) was 102% (inactive). In the case of `CCN1CCN(CCCCOc2ccccc2F)CC1` it was 100% (inactive); in that of `Cc1cccc(/C=N/NC(=O)CNc2cccc3ccccc23)n1`, 144% (active); in that of `CC1CCN(c2ccc([N+](=O)[O-])cc2C(N)=O)CC1`, 100% (inactive). Consider `CS(=O)(=O)Nc1ccc(C2=NN(S(C)(=O)=O)C(c3cccs3)C2)cc1` (stereo not given), for which the binding response (% of control) was 10% [inhibitor] (active). In the case of `O=C(NCc1cccc(Cl)c1)C1CCN(c2nnc(N3CCCC3=O)s2)CC1`, the binding response (% of control) was 96% (inactive). Under `CCS(=O)(=O)Nc1ccc(C2=NN(C(C)=O)C(c3cccs3)C2)cc1` (stereo not given) stands 55% (inactive); under `CC(=O)Nc1cccc(OCC(=O)/C=C2\N(C)c3ccccc3C2(C)C)c1`, 62% [inhibitor] (active); under `COc1ccc(N(CC(=O)N2CCCCCC2)S(=O)(=O)c2ccccc2)cc1`, 102% (inactive). In the case of `COc1cccc(NC(=S)N(Cc2ccc(C)cc2)Cc2ccccn2)c1` it was 104% (inactive); in that of `COc1ccc(-c2noc(COc3ccc(Cl)c(C)c3)n2)cc1`, 102% (inactive); in that of `COCCc1nn2c(=O)cc(COC(=O)c3cc(OC)c(OC)c(OC)c3)nc2s1`, 95% (inactive).

On to `Cc1cc(-c2csc(N)n2)c(C)n1Cc1ccccc1`, for which the binding response (% of control) was 91% (inactive). Take `CCCc1nc2c(c(=O)c3ccccc3n2C)c(=O)n1-c1cc(C)cc(C)c1`: the binding response (% of control) is 101% (inactive). Take `CC(C)(C)NC(=O)c1ccc(Cn2cc(C(F)(F)F)ccc2=O)cc1`: the binding response (% of control) was 100% (inactive). On to `CCOc1ccc(Nc2nc(Cl)nc(N3CCN(c4ccc(OC)cc4)CC3)n2)cc1`, for which the binding response (% of control) is 103% (inactive). Consider `O=C(Nc1ccc2c(c1)CCC2)c1ccc(Br)s1`, for which the binding response (% of control) was 86% (inactive). Take `C=CCn1c(=S)sc2c(=O)[nH]c(C)nc21`: the binding response (% of control) was 131% (active). Regarding `COc1ccc(-n2cc(-c3ccccc3)c3c(=S)nc[nH]c32)cc1`, the binding response (% of control) is 101% (inactive). On to `COc1cc(C)nc(N2CCCC(C(=O)NCC(C)C)C2)n1` (stereo not given), for which the binding response (% of control) was 130% (active). Take `COc1ccc(CNC(=O)[C@@H]2CC=C[C@@H]3CCN(C4CC4)C(=O)[C@@H]32)cc1`: the binding response (% of control) is 101% (inactive). On to `COc1cc([N+](=O)[O-])ccc1NC(=O)CN1CCCC1`, for which the binding response (% of control) is 104% (inactive). As for `Fc1ccc2c(c1)C(c1cccnc1)=NNC(c1cccs1)=N2`, the binding response (% of control) is 107% (inactive).

Take `CCC(=C/c1sc2ccc3ccccc3c2[n+]1C)/C=C1\Sc2ccc3ccccc3c2N1C`: the binding response (% of control) was 23% [inhibitor] (active). As for `Cc1ccc(NC(=O)Cc2nnc(SCC(=O)Nc3nncs3)n2C)cc1`, the binding response (% of control) was 97% (inactive). For `COC(=O)c1cc(NC(=O)c2cc(C(C)(C)C)nn2Cc2cccc(C)c2)ccc1N1CCOCC1`, the binding response (% of control) was 134% (active).

On to `Cc1occc(=O)c1OCc1c(Cl)cccc1Cl`, for which the binding response (% of control) is 102% (inactive). Regarding `CCOC(=O)c1ccc(NC(=O)c2c(N)n(C)c(=O)[nH]c2=O)cc1`, the binding response (% of control) was 89% (inactive).

Turning to `O=C(NCc1ccco1)c1ccc(Cn2c(=O)c3sccc3n(Cc3ccc(F)cc3)c2=O)cc1`, the binding response (% of control) was 115% (inactive). As to `O=C(CNC(=O)c1ccc(Br)o1)NCC1CCCO1` (stereo not given), the binding response (% of control) was 102% (inactive). With `Cc1nc2nc[nH]n2c(=O)c1C/C=C/c1ccccc1`, the binding response (% of control) was 84% (inactive). Turning to `CC1(C)Cc2cccc(OCC(=O)NCc3ccccc3)c2O1`, the binding response (% of control) was 100% (inactive). On to `COC(=O)c1cc(NC(=O)c2ccco2)ccc1N1CCOCC1`, for which the binding response (% of control) was 95% (inactive). In the case of `Cc1cc(C)c2nc(N(CCN(C)C)C(=O)/C=C/c3cccs3)sc2c1` it was 101% (inactive). Regarding `COC(=O)c1ccc(C(=O)OC)c(NC(=S)N2CCN(c3ccc(F)cc3)CC2)c1`, the binding response (% of control) was 97% (inactive). Consider `COC(=O)c1ccc(/C=N/NC(=O)C(=O)N2CCCCCC2)cc1`, for which the binding response (% of control) was 101% (inactive). `COc1ccccc1CC(=O)Nc1ccc([N+](=O)[O-])cc1OC`: the binding response (% of control) was 139% (active).

As to `COc1ccc(S(=O)(=O)N2CCOCC2)cc1C(=O)NC1CCCCC1`, the binding response (% of control) is 103% (inactive). Regarding `CCn1c(=O)c2cc(C(=O)Nc3cccc(C(C)=O)c3)sc2c2ccccc21`, the binding response (% of control) is 106% (inactive). Regarding `CCO[C@H]1OC(C(=O)N2CCOCC2)=C[C@@H](c2ccc3c(c2)OCO3)[C@@H]1CCCO`, the binding response (% of control) was 81% [inhibitor] (active).

In the case of `CCCc1cc(=O)[nH]c(SCC(=O)N2C(C)CCCC2C)n1` (stereo not given), the binding response (% of control) is 107% (inactive). Regarding `COc1cc2c(cc1OC)C(c1ccncc1)CC(=O)N2` (stereo not given), the binding response (% of control) was 109% (inactive). Regarding `O=C(CSc1n[nH]c(=O)n1-c1ccccc1)Nc1ccccc1C(F)(F)F`, the binding response (% of control) was 102% (inactive). Take `Cc1ccc(C(=O)N/C(=C/c2cccnc2)C(=O)O)cc1`: the binding response (% of control) is 95% (inactive). As to `Cc1ccc(NC(=O)CN2CCC(C(N)=O)CC2)cc1[N+](=O)[O-]`, the binding response (% of control) is 98% (inactive).

For the molecule `CCC(C)OC(=O)C(C)Oc1ccc(-c2ccccc2)cc1` (stereo not given), the binding response (% of control) was 2% [inhibitor] (active).

`C/C(=N\Nc1ncc(Cl)cc1Cl)c1ccc(S(=O)(=O)NCc2ccco2)cc1`: the binding response (% of control) was 108% (inactive). Regarding `CCc1nnc(SCc2cccc(F)c2)nc1CC`, the binding response (% of control) was 101% (inactive).

For `Cc1c(C(C)(C)O)[nH]c2ccc(C#N)cc12`, the binding response (% of control) is 103% (inactive). With `Cc1[nH]c(=O)c(C(=O)/C=C/c2ccccc2)c2c1CCCC2`, the binding response (% of control) was 107% (inactive). `COc1ccc(CNC(=O)C2(CC3CC(c4ccccc4)=NO3)CCN(C(=O)c3cccc(O)c3)CC2)cc1` (stereo not given): the binding response (% of control) is 99% (inactive). For `O=C(O)c1cc(Cl)c(Cl)cc1C(=O)Nc1cccc2ncccc12`, the binding response (% of control) was 128% (active).

For `CC(=O)O[C@H]1c2ccccc2-c2ccccc2[C@@H]1OC(C)=O`, the binding response (% of control) was 104% (inactive). With `CCOc1ccc(NC(=O)Nc2ccc(N(C)C(C)=O)cc2)cc1`, the binding response (% of control) is 101% (inactive).

Turning to `Cc1csc(NC(=O)CSc2nnc(-c3cccnc3)o2)n1`, the binding response (% of control) is 99% (inactive). Under `CC(=O)N(C)c1ccc(NC(=O)C(F)(F)F)cc1` stands 2% [inhibitor] (active); under `CCc1ccc(NC(=O)Cn2nnc(C(=O)NCc3ccc4c(c3)OCO4)c2N)cc1`, 100% (inactive); under `O=C(NCc1ccccn1)C1CCN(S(=O)(=O)c2ccc(Br)cc2)CC1`, 103% (inactive). As to `O=C(O)c1cc(S(=O)(=O)N(Cc2ccccc2)c2cccc(C(F)(F)F)c2)ccc1Cl`, the binding response (% of control) was 106% (inactive). On to `CN(C)c1ccc(NC(=O)CN2C3CCCC2CC(NC(=O)c2ccccc2)C3)cc1` (stereo not given), for which the binding response (% of control) is 104% (inactive). Turning to `NS(=O)(=O)c1ccc(-c2ccc(/C=C3\SC(=O)NC3=O)o2)cc1`, the binding response (% of control) was 100% (inactive). In the case of `Cc1ccc2c(C)c(C(=O)N3CCN(c4ccncc4)CC3)oc2c1C` it was 106% (inactive); in that of `COc1cccc(NC(=S)NCc2ccco2)c1`, 98% (inactive); in that of `O=C(COC(=O)c1ccc(N2CCCC2=O)cc1)c1ccc(OC(F)F)cc1`, 1% [inhibitor] (active).
